Measurements as given in PubChem BioAssay AID1508623 (National Center for Advancing Translational Sciences (NCATS), 2021).
Hit rate of the full screen: of about 48,000 compounds, about 450 (0.94%) were called active. About 19% were inconclusive and are not listed. Calls follow the shape of the dose curve; as a rule, active = well fitted inhibition curve with a large enough effect; inconclusive = small, poorly fitted or top-dose-only effect; inactive = no such curve, though single readings can be large or run the other way. For the sample, actives were picked, then their nearest neighbours and some compounds at random.

experiment: Primary qHTS for Identification of Small Molecule Inhibitors of Huntingtin Promoter Activity; conditions: HEK293 HTT promoter firefly luciferase reporter (activity 0% = vehicle and -100% = no light), 24 h; series mostly up to 57.5 µM; activity change, negative = inhibition: at the top concentration; also: nearly all actives have a fitted effect of over 50% in size
Source text: Assay Provider: Russell L. Margolis M.D.
Department Neurology, Johns Hopkins University School of Medicine, Baltimore, MD
Huntington's Disease (HD) is a neurodegenerative disorder caused by a CAG repeat expansion in exon 1 of huntingtin (HTT). While there are currently no disease-modifying treatments for HD, recent efforts have focused on development of nucleotide-based therapeutics to lower HTT expression. As an alternative to siRNA or oligonucleotide methods, we hypothesized that suppression of HTT expression might be accomplished by small molecules that either (1) directly decrease HTT expression by suppressing HTT promoter activity or (2) indirectly decrease HTT expression by increasing the promoter activity of HTT-AS, the gene antisense to HTT that appears to inhibit expression of HTT.
We developed and employed a high throughput screen for modifiers of HTT and HTT-AS promoter activity using luminescent reporter HEK293 cells; of the 52,041 compounds tested, we identified 898 replicable hits. We used a rigorous stepwise approach to assess compound toxicity and the capacity of the compounds to specifically lower huntingtin protein in 5 different cell lines, including HEK293 cells, HD lymphoblastoid cells, mouse primary neurons, HD iPSCs differentiated into cortical-like neurons, and HD hESCs. We found no compounds which were able to lower huntingtin without lowering cell viability in all assays, though the potential efficacy of a few compounds at non-toxic doses could not be excluded.
SEQUENCE No. (1, 2, 3, etc.); […] (e.g., Cells, Incubation, Reagent, etc.); VALUE and DESCRIPTION.
1; Reagent; 4 uL; 2,500 Hek293 luciferase reporter cells per wells
3; Compound; 23 nL; Control inhibitor / compound library
5; Reagent; 2.5 uL; Firefly Luc reagent; Dual-Glo Luciferase Reporter Assay System (Promega)
6; Time; 10 min; room temperature incubation
7; Detection; Luminescence; FLuc
NOTES (numbers refer to sequence above)
1; High-throughput screening, measuring luminescence from a Hek293 luciferase reporter, was performed in 1,536 well white-walled tissue-culture treated plates. 2,500 cells were plated in 4 µL of Opti-MEM per well using a Multidrop Combi Reagent Dispenser (ThermoFisher).
2; Assay plates were cultured for 24 hours.
3; Control inhibitor (PTC124; final concentration of 50 uM) and compound library (at final concentrations of 460 nM - 57.5 uM) were added to the assay plate using the Kalypsis Pintool Robotic System equipped with 1536 pinheads.
4; Cells were then incubated for 24 hours at 37 degrees C prior to luminescence measurements.
5; In all cases, luminescence was measured using the Dual-Glo Luciferase Reporter Assay System (Promega) following the manufacturer's instructions.
6; Room temperature incubation.
7; Luminescence signal was obtained using the PerkinElmer ViewLux plate reader. Results were normalized to vehicle control (0% activity) and zero RLU (-100% activity).
Potency is read from the fitted curve at half-maximal effect.

Activity change, negative = inhibition, inactive:
Cc1nc2nc(SCC(=O)NC3CCC(C)CC3)nn2c(C)c1Cc1ccccc1Cl (configuration not stated) 2.74%
O=C(c1ccc(Cl)cc1)n1nc(-c2cccnc2)nc1NCc1ccc(F)cc1 -12.9%
CCOc1ccccc1NC(=O)CN1CCN(S(=O)(=O)c2ccc(Br)cc2)CC1 -13.4%
COc1ccc(Cn2ccc3nc(C)c(C(=O)Nc4ccc(C)c(F)c4)cc3c2=O)cc1 -9.53%
Cc1ccc(SCC(=O)Nc2ccc3oc(-c4ccccc4F)nc3c2)cc1 0%
COc1ccc(OC)c(NC(=O)CSc2nc3ccccc3nc2N2CCCCC2)c1 -30%
Cc1cc(O)c(C(c2ccccc2)N2CCN(c3ccccc3F)CC2)c(=O)n1Cc1ccco1 (configuration not stated) -5.4%
COC(=O)CSc1ccc2nnc(CCNS(=O)(=O)c3ccc(C)cc3)n2n1 -0.0981%
CCNC(=O)CC1C(=O)N(c2ccc(F)cc2)C(=O)N1Cc1ccc(C)cc1 (configuration not stated) -7.1%
Cc1cc2c(cc1S(=O)(=O)CCC(=O)NCc1ccccc1)OCC(=O)N2 -5.35%
Cc1ccc(NC(=O)C(=O)NCC(c2cccnc2)N2CCOCC2)cc1 (configuration not stated) -5.3%
CCc1ccc2oc(-c3ccc(C)c(NC(=O)/C=C/c4ccco4)c3)nc2c1 19.2%
COc1ccc(NC(=O)c2ccc3nc(CCc4ccccc4)oc3c2)c(OC)c1 36.9%
COc1ccc(-c2noc(-c3ccc(N4CCN(c5ccccc5)CC4)c([N+](=O)[O-])c3)n2)cc1OC -7.68%
Cc1ccc(CCNC(=O)c2ccc(CS(=O)(=O)Cc3cccc(C)c3)o2)cc1 -25.6%
CCOC(=O)c1cc2c(=O)n3ccccc3nc2n(CC2CCCO2)c1=NC(=O)c1ccc(C(C)(C)C)cc1 (configuration not stated) -8.51%
Cc1ccc2c(c1)N(C(=O)Nc1ccc(Br)cc1F)CCO2 -0.729%
Cc1ccc(Cl)cc1-n1ncc2c(N3CCC(C(N)=O)CC3)ncnc21 -30.7%
O=C(COc1ccccc1)NCc1ccc2c(c1)CCN2C(=O)c1ccc(F)cc1 -29.6%
CCOc1ccc2oc(=O)cc(CN3CCN(C(=O)c4ccc(F)cc4)CC3)c2c1 -21.1%
CC(C)c1ccc(NC(=O)c2cc(S(=O)(=O)N3CCc4ccccc4C3)ccc2F)cc1 -20%
Cc1ccccc1CS(=O)(=O)CC1Nc2ccc(C(=O)NCc3ccc(Cl)cc3)cc2NC1=O (configuration not stated) -18.8%
COc1ccc(CCNC(=O)c2ccc3c(c2)sc2nc(-c4ccc(C)cc4)cn23)cc1OC 0.069%
CCc1cccc(CC)c1NC(=O)Cn1c(=O)c(-c2cc(C)ccc2NC(C)=O)nc2ccccc21 -3.39%
O=C(Cn1cnc2c(oc3ccccc32)c1=O)Nc1ccc(OC(F)(F)F)cc1 0.986%
CSc1ncc(C(=O)NCc2ccccc2Cl)c(C(F)(F)F)n1 -7.35%
Cc1ccc(C)n1-c1nnc(N2CCC(C(=O)NCc3ccccc3Cl)CC2)s1 -11.2%
Cc1cc(C)cc(Nc2ncnc3onc(-c4ccc(F)cc4)c23)c1 -17.4%
O=C(NCc1ccccc1)c1ccc2c(c1)nc1n2CCCCC1 18.7%
Cn1c(SCC(=O)N2CCCc3ccccc32)ncc(C(=O)Nc2ccc(F)cc2)c1=O -4.61%
O=C1NC(=O)C(=Cc2cccc(C(F)(F)F)c2)S1 -7.73%
COc1ccccc1NC(=O)c1cc(C2CC2)nc2c1c(C)nn2-c1ccc(C)cc1 -10.5%
O=C(Nc1cc(C(F)(F)F)ccc1Cl)c1nc2ccccc2nc1N1CCCCC1 -3.65%
Fc1ccc(C(Nc2ccc(Cl)c(C(F)(F)F)c2)c2nnc(-c3ccccc3)o2)cc1 (configuration not stated) -35.9%
CS(=O)(=O)c1ccc(-c2nnc(NC(=O)c3ccc4c(c3)OCCO4)o2)cc1 -5.72%
Cc1cccc(C)c1NC(=O)c1ccc(N)cc1 2.97%
COc1ccc(N2CCN(C(=O)c3cn(C)c4ccc(S(=O)(=O)N5CCOCC5)cc4c3=O)CC2)cc1 -18.7% [at 11.5 µM]
CCc1ccccc1NC(=O)c1ccc2c(c1)CCN2S(C)(=O)=O -3.42%
Cc1ccc(CSc2nc3cccnc3n2Cc2ccc(C(=O)NC3CC3)cc2)cc1 9.61%
CCOc1cccc2sc(N3CCN(C(=O)C4CC4)CC3)nc12 -10.1%
CCC(=O)Nc1cccc(-c2nc3cc(C)ccc3o2)c1 16%
CCCCNc1ccc(-c2nc(-c3ccncc3)no2)cc1[N+](=O)[O-] 0.996%
CCN(CC)CCNC(=O)CN1N=C(c2ccc(OC)cc2)CCC1=O -8.91%
N#Cc1ccc(-c2cccs2)nc1SCc1ccc(Br)cc1 12.7%
CC(C)CC(=O)NCC(c1ccc2c(c1)OCO2)N1CCN(c2ccc(F)cc2)CC1 (configuration not stated) -14.9%
O=C(NCc1cccnc1)C(=O)NCC(c1cccnc1)N1CCN(c2ccccc2)CC1 (configuration not stated) -32.1%
COc1ccc(Cl)cc1N(C)C(=O)c1cc2c(=O)oc3ccc(C)cc3c2s1 -0.88%
CCOc1ccc(C2CC(=O)c3c([nH]c(C(=O)OCc4ccccc4)c3C)C2)cc1 (configuration not stated) -27.8%
O=c1n(Cc2cccc(C(F)(F)F)c2)c2ccccc2c2nc(-c3ccccc3)nn12 -9.87%
CCOC(=O)N1CCc2c(sc(NCc3cccc(F)c3)c2C(=O)Nc2ccccc2OCC)C1 -12.3%
Cc1ccc(S(=O)(=O)n2nc(C)c(S(=O)(=O)N3CCCCCC3)c2C)cc1 -15.8%
Cc1ccc(C)n1-c1nnc(N2CCC(C(=O)NCc3ccc(F)cc3)CC2)s1 -27.7%
O=S(=O)(c1ccccc1)c1nc(-c2ccc(Cl)cc2Cl)oc1N1CCCCC1 -9.26%
CCOc1cccc(CC(=O)N2CCc3c([nH]c4ccccc34)C2c2ccc(F)cc2)c1OCC (configuration not stated) -26.1%
CCCn1c(NCc2ccc(N(CC)CC)cc2)nc2ccccc21 -20.8%
COc1ccc(CCNS(=O)(=O)c2cc(-c3cc(C)no3)ccc2C)cc1OC -17.2%
CCOC(=O)c1ccc(NC(=O)Cn2c(=O)cc(C)c3c(C)nn(-c4cccc(F)c4)c32)cc1 -8.8%
Cc1ccc(Nc2ccc3cc(S(=O)(=O)N4CCCCC4)ccc3n2)cc1F -16.1%
CCOc1ccc(OCC)c(Nc2nc3ccccc3n3nnnc23)c1 -15.9%
COc1cccc(Nc2nc3ccccc3c3nncn23)c1 -14.9%
Cc1c(CCNC(=O)c2ccc(C(F)(F)F)cc2)sc2nc(-c3ccc(F)cc3)nn12 4.17%
COC(=O)c1ccccc1NC(=O)c1ccc2c(=O)n3c(nc2c1)CCCCC3 10.1%
CCOc1ccc(NC(=O)C(=O)NCCc2csc3nc(-c4ccccc4F)nn23)cc1 -5.73%
O=S(=O)(c1ccc(Br)cc1)c1nnn2c1nc(N1CCOCC1)c1sccc12 7.1%
CCN1CCN(c2ncnc3c2cnn3-c2ccc(C)c(C)c2)CC1 -8.96%
CC(=O)Nc1ccc(S(=O)(=O)N2CCN(c3ccccc3)CC2)cc1 -26.9%
COc1ccc(OCCn2cc(C(=O)C3CCCCC3)c3ccccc32)cc1 -27.6%
COc1ccc(S(=O)(=O)N2CCCCC2)cc1C(=O)NC1CCS(=O)(=O)C1 (configuration not stated) -15.4%
Cc1cc(OCC(=O)NCC2(N(C)C)CCCCC2)cc(C)c1Cl -5.14%
Cc1ccc2nc(NC(=O)c3nc(SCc4ccccc4F)ncc3Cl)sc2c1 -12.5%
Cc1ccc(-n2cnc3cc(C(=O)NCCC4=CCCCC4)ccc32)cc1Cl -5.68%
CCC(Sc1nnc(-c2ccc(OC)cc2)c(-c2ccc(OC)cc2)n1)C(=O)NC1CCCCC1 (configuration not stated) 5.07%
Cc1ccc(-n2nnnc2CNC(=O)c2ccccc2C)cc1C 1.21%
Cc1ccc(CCNC(=O)c2ccc(CNS(=O)(=O)c3ccc(C)cc3)cc2)cc1 -5.53%
COc1ccc(S(=O)(=O)NCc2cccn2Cc2cccc(C)c2)cc1 0%
CCC1CN(S(=O)(=O)c2cc(-c3cc(C)no3)ccc2C)c2cc(C)ccc2O1 (configuration not stated) -13.3%
CCOc1cc(-c2nnc(SCC(=O)NC3CCCCC3)nc2-c2ccc(OC)c(OCC)c2)ccc1OC -8.07%
CCOc1ccc2nc(N3CCC(C(=O)Nc4cc(C)ccc4C)CC3)sc2c1 45.7%
CCN(C(=O)Cn1c(=O)nc(-c2ccccc2)c2cc(Cl)ccc21)c1cccc(C)c1 -4.22%
Cc1c(Cl)cccc1NC(=O)c1noc2c1CCCC2 57.4%
CCN(CCCNC(=O)Cn1ncc2c([nH]c3ccccc32)c1=O)c1cccc(C)c1 1.31%
COc1ccc(NC(=O)CCCN2C(=O)CCn3nc(-c4cn(C)c5ccccc45)cc32)cc1OC 0%
COc1cc(-c2noc(-c3ccc(N4CCCC4)c([N+](=O)[O-])c3)n2)cc(OC)c1OC -12.2%
CCOC(=O)c1c(C)[nH]c(CCC(=O)NCCCN2CCN(c3cccc(Cl)c3)CC2)c1C -29.4%
COc1ccc2c(c1)c(=O)c(S(=O)(=O)c1ccc(F)cc1)cn2CC(=O)Nc1ccc(C)cc1C -9.64%
O=C(CCCn1c(=O)c2cccn2c2cccnc21)NCc1ccc(F)cc1 8.1%
COc1ccc(Nc2ncc(C(=O)Nc3cc(C)ccc3OC)c3ccccc23)cc1 -18.3%
Cc1ccc(-c2nn(CCC(=O)Nc3ccc(Cl)c(Cl)c3)c(=O)c3ccccc23)cc1 -9.37%

Potency, active:
CCc1ccc(NC(=O)CN2CCSc3ccc(S(=O)(=O)N4CCCC4)cc32)cc1 31.6 µM
COc1ccccc1N1CCN(C(CNC(=O)C(=O)NCc2ccc(C)cc2)c2cccnc2)CC1 (configuration not stated) 11.2 µM
CCOC(=O)c1oc2ccc(S(=O)(=O)n3nc(-c4ccccc4OC)cc3N)cc2c1C 12.6 µM
Cc1ccc(-n2ncc3c(N4CCC(C(N)=O)CC4)ncnc32)cc1 0.316 µM
CC(=O)N1CCCc2cc(S(=O)(=O)N3CCCC(C(=O)N4CCN(c5cccc(Cl)c5)CC4)C3)ccc21 (configuration not stated) 7.08 µM
Cc1ccc2nc(-c3ccc(C)c(NC(=O)Cc4ccccc4)c3)oc2c1 12.6 µM
COc1ccc(-c2cccc(NS(=O)(=O)c3cc(C)c(OC)c(C)c3C)c2)nn1 11.2 µM
COc1ccc(-c2noc(CSc3nc4ccc(C)cc4[nH]3)n2)cc1 28.2 µM
CC1CCN(c2nc3ccc(C(=O)N4CCN(c5ccccc5)CC4)cc3s2)CC1 1.12 µM
